# Assay results published in ChEMBL document CHEMBL1157539, “Thousands of chemical starting points for antimalarial lead identification” (Nature, 2010).
# Tests used:
# Assay type in all cases: functional
# Plasmodium falciparum [1] = test: GSK_TCMDC: Inhibition of Plasmodium falciparum 3D7 in whole red blood cells, using parasite LDH activity as an index of growth. Test compounds present at 2uM
# Plasmodium falciparum [2] = test: GSK_TCMDC: Inhibition of Plasmodium falciparum Dd2 in whole red blood cells, using parasite LDH activity as an index of growth. Test compounds present at 2uM
# HepG2 = test: GSK_TCMDC: Percent inhibition of human HepG2 cell line. Test compounds present at 10uM.
smiles,measurement,setting,value
CC(C)CNCc1ccc(-c2cccc(CN(C(=O)NCCc3ccccc3)C3CCN(Cc4ccccc4)CC3)c2)cc1.O=C(O)C(F)(F)F,Inhibition,Plasmodium falciparum [1],100%
same,Inhibition,Plasmodium falciparum [2],94%
same,Inhibition,HepG2,91%
COc1ccccc1Nc1nc(C)cc(NCc2ccc(-n3ccnc3)cc2)n1,Inhibition,Plasmodium falciparum [1],90%
same,Inhibition,Plasmodium falciparum [2],10%
same,Inhibition,HepG2,5%
O=c1c(NCCCN(Cc2ccc(F)cc2)c2ccccn2)c(NCc2ccncc2)c1=O,Inhibition,Plasmodium falciparum [1],100%
same,Inhibition,Plasmodium falciparum [2],95%
same,Inhibition,HepG2,30%
COc1ccc(CNC(=O)c2cc3c(=O)n4ccccc4nc3n(CCc3ccccc3)c2=N)cc1,Inhibition,Plasmodium falciparum [1],99%
same,Inhibition,Plasmodium falciparum [2],22%
same,Inhibition,HepG2,26%
c1ccc2c(NCCc3c[nH]cn3)c3ccccc3nc2c1,Inhibition,Plasmodium falciparum [1],91%
same,Inhibition,Plasmodium falciparum [2],0%
same,Inhibition,HepG2,20%
CN1CCc2ccc(NC(=O)Nc3ccc(-c4ccccc4)cc3)cc2C1,Inhibition,Plasmodium falciparum [1],90%
same,Inhibition,Plasmodium falciparum [2],45%
same,Inhibition,HepG2,24%
CC(C)(C)c1ccc(CNC(=O)c2ccc(CNC3CCC(N)CC3)s2)cc1 (centres undefined),Inhibition,Plasmodium falciparum [1],100%
same,Inhibition,Plasmodium falciparum [2],10%
same,Inhibition,HepG2,41%
Cc1cn(CC(=O)Nc2cccc(-c3cccc(-c4nc5cc(C(F)(F)F)ccc5[nH]4)c3)c2)c(=O)[nH]c1=O,Inhibition,Plasmodium falciparum [1],92%
same,Inhibition,Plasmodium falciparum [2],51%
same,Inhibition,HepG2,15%
O=C(COc1ccccc1)NC1CCN(c2ccnc3cc(Cl)ccc23)C1.O=C(O)C(F)(F)F (centres undefined),Inhibition,Plasmodium falciparum [1],100%
same,Inhibition,Plasmodium falciparum [2],35%
same,Inhibition,HepG2,22%
CCc1cn2c3c(cc(C(=O)N[C@@H](Cc4ccccc4)[C@H](O)CNCc4ccccc4C)cc13)N(C)S(=O)(=O)CC2.O=CO,Inhibition,Plasmodium falciparum [1],98%
same,Inhibition,Plasmodium falciparum [2],98%
same,Inhibition,HepG2,3%
Cl.O=C(Nc1ccc(Cl)c(Cl)c1)Nc1ccc2nccc(N3CCNCC3)c2c1,Inhibition,Plasmodium falciparum [1],99%
same,Inhibition,Plasmodium falciparum [2],62%
same,Inhibition,HepG2,18%
Cc1cccc2nc(-c3cccc(-c4cccc(NC(=O)Cc5c[nH]cn5)c4)c3)[nH]c12,Inhibition,Plasmodium falciparum [1],100%
same,Inhibition,Plasmodium falciparum [2],100%
same,Inhibition,HepG2,32%
O=C(Nc1ccc2c(c1)CCC2)c1nc(N2CCN(c3ccncc3)CC2)ccc1Cl.O=C(O)C(F)(F)F,Inhibition,Plasmodium falciparum [1],100%
same,Inhibition,Plasmodium falciparum [2],97%
same,Inhibition,HepG2,55%
CC(C)(CNC(=O)/C=C/c1ccc(C(F)(F)F)cc1)CNc1cc(=O)c2ccccc2[nH]1,Inhibition,Plasmodium falciparum [1],95%
same,Inhibition,Plasmodium falciparum [2],27%
same,Inhibition,HepG2,0%
CCOc1cc[nH]c(=O)n1,Inhibition,Plasmodium falciparum [1],97%
same,Inhibition,Plasmodium falciparum [2],95%
same,Inhibition,HepG2,0%
COc1ccc2nccc([C@H](O)CN3CCC(NCc4ccc5c(c4C)OCCO5)CC3)c2n1.Cl,Inhibition,Plasmodium falciparum [1],94%
same,Inhibition,Plasmodium falciparum [2],6%
same,Inhibition,HepG2,26%
CCN1CCCC(CNC(=O)/C(=C/C=C/c2cc3cc(Cl)c(Cl)cc3[nH]2)OC)C1 (centres undefined),Inhibition,Plasmodium falciparum [1],93%
same,Inhibition,Plasmodium falciparum [2],89%
same,Inhibition,HepG2,33%
CO/C(=C\C=C\c1cc2cc(Cl)c(Cl)cc2[nH]1)C(=O)NCCCN1CCN(c2ccc(OC)cc2)CC1,Inhibition,Plasmodium falciparum [1],99%
same,Inhibition,Plasmodium falciparum [2],44%
same,Inhibition,HepG2,40%
CN(C(=O)c1nn(-c2ccccn2)c2nccc(-c3cccs3)c12)C1CCCCC1,Inhibition,Plasmodium falciparum [1],87%
same,Inhibition,Plasmodium falciparum [2],1%
same,Inhibition,HepG2,4%
CCc1cccc2sc(N3CCN(C(=O)c4ccc([N+](=O)[O-])o4)CC3)nc12,Inhibition,Plasmodium falciparum [1],97%
same,Inhibition,Plasmodium falciparum [2],94%
same,Inhibition,HepG2,2%
COc1ccc(S(=O)(=O)NC2CCN(c3ccc(C(F)(F)F)cc3NC(=O)OCC(C)C)CC2)cc1,Inhibition,Plasmodium falciparum [1],85%
same,Inhibition,Plasmodium falciparum [2],13%
same,Inhibition,HepG2,19%
O=C(Nc1ccc(Oc2ccccc2)cc1)N(Cc1ccc(-c2cccc(CN3CCNCC3)c2)cc1)C1CCN(Cc2ccccc2)CC1.O=C(O)C(F)(F)F,Inhibition,Plasmodium falciparum [1],93%
same,Inhibition,Plasmodium falciparum [2],53%
same,Inhibition,HepG2,10%
COc1c(Br)cc(Br)cc1C(C)=O,Inhibition,Plasmodium falciparum [1],95%
same,Inhibition,Plasmodium falciparum [2],0%
same,Inhibition,HepG2,3%
CCN(CC)CCCC(C)Nc1c(-c2ccc(OC)cc2)cnc2ccccc12 (centres undefined),Inhibition,Plasmodium falciparum [1],93%
same,Inhibition,Plasmodium falciparum [2],38%
same,Inhibition,HepG2,3%
CC(CN(C)C)C(=O)Nc1cccc(-c2ccc(-c3nc4ccccc4[nH]3)cc2)c1 (centres undefined),Inhibition,Plasmodium falciparum [1],98%
same,Inhibition,Plasmodium falciparum [2],25%
same,Inhibition,HepG2,1%
COc1ccc(CNCc2ccc(-c3ccc(-c4nc5cccc(C)c5[nH]4)cc3)cc2)cc1.O=C(O)C(F)(F)F,Inhibition,Plasmodium falciparum [1],100%
same,Inhibition,Plasmodium falciparum [2],97%
same,Inhibition,HepG2,53%
Cl.O=c1cc(NCCCNCc2cc3ccccc3s2)[nH]c2ccccc12,Inhibition,Plasmodium falciparum [1],89%
same,Inhibition,Plasmodium falciparum [2],0%
same,Inhibition,HepG2,3%
CN1CCN(CCCN(Cc2cccc(-c3ccc(CNCc4ccc5c(c4)OCO5)cc3)c2)C(=O)CCC2CCCC2)CC1.O=C(O)C(F)(F)F,Inhibition,Plasmodium falciparum [1],98%
same,Inhibition,Plasmodium falciparum [2],84%
same,Inhibition,HepG2,91%
